# Data published in the supplement of paper PMC8975748.
# Structures can show the parent of a compound that is named as a salt.
# Tested on: Saccharomyces cerevisiae BY4741 SeMeCo community
# Test: z-score of subpopulation abundance vs DMSO median, subpopulation auxotrophic for L; higher = larger share of this subpopulation than in DMSO controls
# Conditions: 10 µM; 24 h; SM minimal medium; subpopulation (auxotrophy): L
# Description: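 Fluorescent four-plasmid SeMeCo (self-establishing metabolically cooperating S. cerevisiae BY4741 community; plasmids pH-mRuby2, pL-mWasabi, pU-eCFP, pM-TagRFP657) was grown 24 h in minimal SM medium with each Selleck FDA-approved drug at 10 µM in 384-well plates. Cells were fixed and imaged by high-content confocal microscopy. For each auxotrophic subpopulation (and the prototroph), a z-score gives the deviation from the DMSO vehicle-control population median.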
row,Compound,z-score of subpopulation abundance
1,CCN1CCCC1CNC(=O)c1cc(S(=O)(=O)CC)c(N)cc1OC (stereo not given) [Amisulpride],-0.08
2,Cc1nc(C)c(Cl)c(O)c1Cl [Clopidol],0.46
3,CCCC(=O)OCOC(=O)C1=C(C)NC(C)=C(C(=O)OC)C1c1cccc(Cl)c1Cl (stereo not given) [Clevidipine Butyrate],2.14
4,Nc1c(CC(=O)O)cccc1C(=O)c1ccc(Br)cc1 [Bromfenac Sodium],-0.45
5,CN[C@@H]1[C@@H](O)[C@@H](O[C@@H]2[C@@H](O)[C@H](O[C@H]3O[C@H](CN)[C@@H](O)[C@H](O)[C@H]3O)[C@@H](N)C[C@H]2NC(=O)[C@@H](O)CN)OC[C@]1(C)O [Isepamicin Sulphate],-1.49
6,CCOC(=O)C1=C(COCCN)NC(C)=C(C(=O)OC)C1c1ccccc1Cl (stereo not given) [Amlodipine Besylate],2.94
7,C[C@](N)(Cc1ccc(O)c(O)c1)C(=O)O [Methyldopa],-0.9
8,CC(C)COc1ccc(CNC(=O)N(Cc2ccc(F)cc2)C2CCN(C)CC2)cc1 [Pimavanserin],-1.18
9,COCCCOc1ccnc(C[S+]([O-])c2nc3ccccc3[nH]2)c1C (stereo not given) [Rabeprazole],1.62
10,CC(=O)NC[C@H]1CN(c2ccc(N3CCOCC3)c(F)c2)C(=O)O1 [Linezolid],-0.63
11,NC(=O)Cc1cccc(C(=O)c2ccccc2)c1N [Nepafenac],1.39
12,O=C1CN(/N=C/c2ccc(-c3ccc([N+](=O)[O-])cc3)o2)C(=O)N1 [Dantrolene sodium hemiheptahydrate],1.44
13,C[N+]1(C)CCC(=C(c2ccccc2)c2ccccc2)CC1 [Diphemanil Methylsulfate],-0.56
14,Nc1ccc(S(=O)(=O)Nc2ccnn2-c2ccccc2)cc1 [Sulfaphenazole],0.58
15,NC(=NCCCCCCN=C(N)N=C(N)Nc1ccc(Cl)cc1)N=C(N)Nc1ccc(Cl)cc1 [Chlorhexidine?2HCl],0.63
16,CCn1cc(C(=O)O)c(=O)c2cc(F)c(N3CCNC(C)C3)c(F)c21 (stereo not given) [Lomefloxacin HCl],1.02
17,Cc1cc2c(s1)Nc1ccccc1N=C2N1CCN(C)CC1 [Olanzapine],-0.11
18,Cc1cc(O)cc(C)c1Cl [Chloroxylenol],0.85
19,CN(Cc1ccc(C(C)(C)C)cc1)Cc1cccc2ccccc12 [Butenafine HCl],-0.23
20,CC(=O)OCC(COC(C)=O)OC(C)=O [Triacetin],-0.06

row,Compound,z-score of subpopulation abundance
1,C[C@@H](c1ncncc1F)[C@](O)(Cn1cncn1)c1ccc(F)cc1F [Voriconazole],-2.55
2,O=C(O)c1cc(-c2ccc(F)cc2F)ccc1O [Diflunisal],0.56
3,Cn1nnc(-c2ccc(-c3ccc(N4C[C@H](COP(=O)(O)O)OC4=O)cc3F)cn2)n1 [Tedizolid Phosphate],-1.36
4,Cc1cc(/C=C/c2ccc3cc(N(C)C)ccc3[n+]2C)c(C)n1-c1ccccc1 [pyrvinium],-1.29
5,CCCCC(F)(F)[C@@]1(O)CC[C@H]2[C@@H](CC(=O)[C@@H]2CCCCCCC(=O)O)O1 [Lubiprostone],-1.05
6,CC(C)(C)C(=O)C(Oc1ccc(Cl)cc1)n1ccnc1 (stereo not given) [Climbazole],-2.61
7,"CO[C@H]1C[C@@H]2CC[C@@H](C)[C@@](O)(O2)C(=O)C(=O)N2CCCC[C@H]2C(=O)O[C@H]([C@H](C)C[C@@H]2CC[C@@H](OP(C)(C)=O)[C@H](OC)C2)CC(=O)[C@H](C)/C=C(\C)[C@@H](O)[C@@H](OC)C(=O)[C@H](C)C[C@H](C)/C=C/C=C/C=C/1C [Ridaforolimus (Deforolimus, MK-8669)]",-0.55
8,Cn1c([N+](=O)[O-])cnc1COC(N)=O [Ronidazole],-0.01
9,CO[C@@H]1[C@H](OC(=O)/C=C/C=C/C=C/C=C/C(=O)O)CC[C@]2(CO2)[C@H]1[C@@]1(C)O[C@@H]1CC=C(C)C [Fumagillin],1.24
10,OCCOCCN1CCN(C2=Nc3ccccc3Sc3ccccc32)CC1 [Quetiapine Fumarate],0.37
11,OCCN1CCN(CC/C=C2/c3ccccc3Sc3ccc(C(F)(F)F)cc32)CC1 [Flupenthixol dihydrochloride],1.34
12,COc1ccnc(C[S+]([O-])c2nc3cc(-n4cccc4)ccc3[nH]2)c1C (stereo not given) [Ilaprazole],2.44
13,CO/N=C(\C(=O)N[C@@H]1C(=O)N2C(C(=O)O)=C(COC(N)=O)CS[C@H]12)c1ccco1 [Cefuroxime sodium],-0.97
14,COc1cc(NS(=O)(=O)c2ccc(N)cc2)ncn1 [Sulfamonomethoxine],0
15,COc1ccc(Cc2cnc(N)nc2N)cc1OC [Diaveridine],-0.53
16,CCC(=O)NS(=O)(=O)c1ccc(-c2c(-c3ccccc3)noc2C)cc1 [Parecoxib],0.2
17,O=C1NCC2(CCN(CCc3ccccc3)CC2)O1 [Fenspiride HCl],-0.18
18,COc1ccc(C(Cl)=C(c2ccc(OC)cc2)c2ccc(OC)cc2)cc1 [Chlorotrianisene],0.44
19,COc1cc(NS(=O)(=O)c2ccc(N)cc2)nc(OC)n1 [SulfadiMethoxine sodium],-0.99
20,C1N2CN3CN1CN(C2)C3 [Methenamine],-0.63
